Source: PubChem BioAssay (National Center for Advancing Translational Sciences (NCATS))
D2 ag-1 = HTS Assay for Allosteric Agonists of the Human D2 Dopamine Receptor: Primary Screen for Agonists | D(2) dopamine receptor (Homo sapiens), P14416 | HEK293 T-REx D2 cells, calcium flux agonist mode | activation, % at 2 µM | 340,000 compounds, 0.53% hits;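 active = activation over 3 SD above normal in the single-dose calcium agonist read, cut at about 30% in these data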; also: 0% is about no effect
Target sequence (P14416 whole entry, looked up): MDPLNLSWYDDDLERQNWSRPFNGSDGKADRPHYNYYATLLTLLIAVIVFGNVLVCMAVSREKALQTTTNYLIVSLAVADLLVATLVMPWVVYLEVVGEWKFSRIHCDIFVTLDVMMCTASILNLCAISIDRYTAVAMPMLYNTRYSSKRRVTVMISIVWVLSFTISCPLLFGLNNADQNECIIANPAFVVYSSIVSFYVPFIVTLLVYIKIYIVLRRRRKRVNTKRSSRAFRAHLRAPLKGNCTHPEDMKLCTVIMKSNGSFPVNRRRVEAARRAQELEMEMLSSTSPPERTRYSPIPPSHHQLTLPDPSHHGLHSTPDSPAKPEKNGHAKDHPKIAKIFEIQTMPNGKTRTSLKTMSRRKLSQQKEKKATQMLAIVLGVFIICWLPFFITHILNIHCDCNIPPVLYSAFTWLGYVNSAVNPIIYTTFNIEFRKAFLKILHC
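In this primary screen, compounds producing a positive calcium signal within 180 s of addition to tetracycline-induced, force-coupled HEK293 Trex D2 cells are flagged; cells are dye-loaded with a no-wash calcium kit beforehand.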
D2 PAM-1 = HTS Assay for Positive Allosteric Modulators of the Human D2 Dopamine Receptor: Primary Screen for Potentiators | AID 485347, 2010 | HEK293 T-REx D2, calcium flux, EC20 dopamine potentiation | potentiation, % at 10 µM | D(2) dopamine receptor (Homo sapiens), P14416 | 340,000 compounds, 0.34% hits;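 active = potentiation over 3 SD above the plate norm, cut at about 30% in these data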; also: 0% is about no effect
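Tetracycline-induced Hek293 Trex D2 cells, force-coupled to calcium, loaded with no-wash calcium dye. Compound added with 180 s kinetic read for agonism, then EC20 dopamine and a further 180 s read for potentiation.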
D2 PAM-2 = Beta-Arrestin HTS for Positive Allosteric Modulators of the Human D2 Dopamine Receptor: Potentiators; DiscoveRx D2 beta-arrestin cells, luminescence, 90 min; 100% = 57 uM dopamine signal; potentiation, % (no concentration beside the values); 360,000 compounds, 0.23% hits; in the data active = potentiation above about 50%; inconclusive = mostly about 30% to 49%
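PathHunter D2 cells, attached overnight at 37 deg C, received compound in DMSO plus dopamine at EC20 (50 nM final) for 90 min at 37 deg C. Beta-arrestin recruitment was read as luminescence after 1 h with detection reagent at ambient temperature.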
D2 antagonist = HTS Assay for Allosteric Antagonists of the Human D2 Dopamine Receptor: Primary Screen for Antagonists | D(2) dopamine receptor (Homo sapiens), P14416 | HEK293 TREx D2 cells, calcium flux, dopamine EC80 | inhibition, % at 10 µM | 340,000 compounds, 2% hits; in the data active = inhibition above about 30%; inactive = below that, where a call was filed; also: 0% is about no effect
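HEK293 T-REx D2 cells, tet-induced, calcium dye no-wash. Cpd pintool add, 180 s kinetic, then EC80 DA, 180 s kinetic. Ca flux read.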
D2 ag-2 = Beta-Arrestin HTS for Positive Allosteric Modulators of the Human D2 Dopamine Receptor: Agonists. AID 624465, 2012. DiscoveRx PathHunter D2 beta-arrestin, luminescence, 90 min; 100% = 57 uM dopamine signal. D(2) dopamine receptor (Homo sapiens), P14416. 360,000 compounds, 0.084% hits. activation, % (concentration not given with the values); in the data active = activation above about 40%; inconclusive = between about 15% and that limit
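Agonist mode: compounds alone added to overnight-plated D2 PathHunter cells for 90 min at 37 C, with 57 uM final dopamine (EC100) defining full response. Beta-arrestin recruitment detected by chemiluminescent reagent, read after 1 h at ambient temperature.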
Starred values were filed as active, the others as inactive; u = inconclusive; x = no result shown; ! = a repeat was not active. In the library only some 2.4% were active in any assay of this set; here they are far more common.

SMILES | D2 ag-1 | D2 PAM-1 | D2 PAM-2 | D2 antagonist | D2 ag-2
COCC(=O)Nc1ncc(S(=O)(=O)c2ccc([N+](=O)[O-])cc2)s1 | 0 | -3 | u | 3 | u
COc1cc(CCC(=O)NCc2ccc3c(c2)CCN3C(=O)c2ccc(F)cc2)cc(OC)c1OC | 0 | 9 | x | x | x
O=C1N/C(=C/c2cccs2)C(=O)N1Cc1ccccc1F | 0 | 19 | -1 | 3 | -5
Cc1ccc(C)c(NC(=O)C2CCCN(S(=O)(=O)c3c(C)noc3/C=C/N(C)C)C2)c1 (centres undefined) | -1 | -11 | -25 | 37* | -5
Cc1nn(CCCC(=O)NCCc2ccc(Cl)cc2)c(=O)c2c1sc1ccccc12 | 0 | -4 | x | x | x
CCN1CCN(CCOc2ccccc2-c2ccccc2)CC1 | 0 | -23 | -4 | 87* | -5
COC(=O)c1cc(NC(=O)CN2CCOCC2)cc(C(=O)OC)c1 | 7 | -7 | 5 | -2 | -4
Cc1ccc(-n2nc(C(=O)Nc3cccc(C#N)c3)c3c4ccccc4n(C)c3c2=O)cc1 | 0 | 11 | x | x | x
CC(=O)c1coc2ccc(OCCN3CCCCC3)cc12 | 0 | -24 | -22 | 42* | 0
CCCOc1ccc(C(=O)Nc2cc3nn(-c4ccc(CC)cc4)nc3cc2C)cc1 | 0 | 18 | x | x | x
CCCCN1C(N)=NC[C@H]1Cc1ccc(O)cc1 | 0 | -4 | -9 | 48* | -5
CCNc1ccc(Br)cc(C(=O)/C=C/c2c(Cl)cccc2Cl)c1=O | 0 | 48* | -20 | -13 | -5
CCCn1cnc2c(=O)oc3ccccc3c21 | 0 | 5 | -9 | 39* | -5
COc1ccccc1NC(=O)N(Cc1cccs1)Cc1cc2cc3c(cc2[nH]c1=O)OCO3 | 0 | -15 | -2 | 36* | 5
CCOC(=O)N1CCN(C(=O)COC(=O)COc2c(C)cc(C)cc2C)CC1 | x | x | -5 | x | -5
O=C(COc1cccc(F)c1)N1c2ccccc2Sc2ccccc21 | 0 | 0 | 93* | -7 | u
CN1Cc2ccccc2N(CC(=O)NCc2ccccc2)C1=O | x | -2 | -8 | x | -3
CNC(=S)N1CCC(c2nc3ccccc3s2)CC1 | -1 | 18 | -14 | 68* | 0
Cc1ccc(-c2csc(N/N=C/c3ccco3)n2)c(C)c1 | 0 | 2 | 56* | 0 | 12
Cc1ccc(N2CCN(CCc3nc4cc(NS(C)(=O)=O)ccc4n3C)CC2)cc1 | 0 | -39 | -36 | 11 | 0
Cc1ccc(C)c(S(=O)(=O)c2nnn3c2nc(N2CCCCC2)c2sccc23)c1 | -1 | 4 | x | x | x
Cc1ccc(NC(=O)CNC2CCCCC2)cc1Cl | 0 | 10 | -6 | 30* | -8
CN(CCCNC(=O)c1cccn2c(=O)c3ccccc3nc12)Cc1ccccc1 | 0 | -21 | -20 | 31* | -3
O=C(CN1C(=O)COc2ccc(S(=O)(=O)Nc3ccccc3)cc21)NCc1ccccc1Cl | 0 | -4 | x | x | x
CCc1ccccc1NC(=O)Cn1nnc(C(=O)NCc2cccc(OC)c2)c1N | 0 | 70*! | -14 | x | -6
OC(CN1CCN(c2ccccc2F)CC1)c1ccc(F)cc1 (centres undefined) | 0 | 10 | -9 | 1 | 9
COC(=O)c1[nH]c2c(c1C)C(=O)CC(c1ccc(C)cc1)C2 (centres undefined) | 0 | -1 | -16 | 32* | 1
Cc1ccccc1NC(=O)CSc1nc2c(oc3ccccc32)c(=O)n1Cc1ccco1 | 1 | -2 | x | x | x
COc1ccccc1N1CCN(c2nc(-c3ccc(C)cc3)nc3ccccc23)CC1 | 0 | 12 | x | x | x
CCN(c1ccc(OC)cc1)S(=O)(=O)c1ccc2[nH]c3c(c2c1)CCCCC3 | 0 | 4 | x | x | x
